TIM10 inh – inhibits growth of TIM10 yeast strain. S. cerevisiae TIM10 strain growth, BacTiter-Glo luminescence, 24 h. inhibition, % at 10 µM. actives 1.4% (n = 330,000);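 active = inhibition of 40% or more at the single tested concentration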;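 note: wild-type TIM10 isogenic control strain grown at permissive 25 °C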
tim23-1 inh – inhibits growth of tim23-1 mutant yeast | S. cerevisiae tim23-1 growth, BacTiter-Glo luminescence, 24 h | inhibition, % at 20 µM | actives 1.3% (n = 330,000) | AID 463212;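 active = growth inhibition of the mutant yeast at or above 50%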;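 note: temperature-sensitive mutant grown at 25 °C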
PfHsp90 yeast 2 – inhibits growth of yeast expressing Plasmodium falciparum Hsp90 | inhibition, % at 9.4 µM | AID 504621 | S. cerevisiae expressing PfHsp90, BacTiter-Glo ATP, 48 h; yeast lacking PDR1 and PDR3 efflux regulators | actives 0.32% (n = 310,000);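 active = every replicate shows inhibition above about 80%, whatever the replicate mean, limit read from the data; inconclusive = mean inhibition reaches the set limit but some replicate falls short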
tim10-1 inh – inhibits growth of tim10-1 mutant yeast; S. cerevisiae tim10-1 ts strain growth, BacTiter-Glo, 24 h; inhibition, % at 20 µM; actives 2.2% (n = 330,000);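 active = inhibition of at least 40%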;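 note: mutant grown at 25 °C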
SKKanGAS inh – blocks kanamycin growth of S. pyogenes SKKanGAS strain; BacTiter-Glo, 6 h; inhibition, % at 7.5 µM; actives 1.3% (n = 300,000);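 active = mean replicate score, as percent of positive control median, at least 50; inconclusive = mean below 50 but one replicate at or above 50; inactive = mean and every replicate below 50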;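 note: strain carries kanamycin resistance gene driven by streptokinase promoter and grows in 40 µg/ml kanamycin; loss of luminescence reflects streptokinase promoter inhibition or plain growth inhibition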
NALP1 yeast inh – NALP1 inhibition. AID 2071. actives 0.61% (n = 280,000). inhibition, % at 10 µM. S. cerevisiae NALP1/ASC/caspase-1 growth, X-gal OD620, 72 h; in the data active = inhibition mostly above about 24%, no sharp cut-off; inactive = mostly below about 32%
tim10-1 conf – tim10-1 yeast growth inhibition, confirmed | S. cerevisiae tim10-1 ts strain growth, BacTiter-Glo, 24 h | actives 56% (n = 7,400) | inhibition, % at 20 µM | shares compounds with tim10-1 inh;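 active = inhibition of yeast growth at or above a set limit in either of two repeat tests at 20 µM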;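 note: tim10-1 mutant grown at permissive 25 °C to find synthetic lethal compounds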
TIM10 conf – TIM10 yeast growth inhibition, confirmed; actives 63% (n = 4,600); S. cerevisiae tim10 strain growth, BacTiter-Glo luminescence, 24 h; shares compounds with TIM10 inh; inhibition, % at 10 µM;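 active = inhibition of yeast growth at or above a set limit in either of two replicates at 10 µM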; note: this counterscreen used the strain with wild-type TIM10
tim23-1 confirm – confirmation of tim23-1 mutant yeast growth inhibitors | inhibition, % at 20 µM | AID 463218 | actives 83% (n = 4,400) | S. cerevisiae tim23-1 growth, BacTiter-Glo luminescence, 24 h | shares compounds with tim23-1 inh;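 active = inhibition above about 39% in either of two replicate wells at 20 µM, limit read from the data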;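 note: temperature-sensitive tim23-1 mutant grown at 25 °C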
A number is an active result; – = inactive; ? = inconclusive; · = not tested or not shown. Shown are actives, neighbours in structure and some others; about 4.8% of the full set was active somewhere.

SMILES | TIM10 inh | tim23-1 inh | PfHsp90 yeast 2 | tim10-1 inh | SKKanGAS inh | NALP1 yeast inh | tim10-1 conf | TIM10 conf | tim23-1 confirm
O=C(c1ccc(Cl)cc1)N1CCN(C(=O)c2ccco2)CC1 | – | – | – | – | – | – | · | · | ·
Clc1ccc(-n2nnnc2CN2CCOCC2)cc1Cl | – | – | – | – | – | – | · | · | ·
O=C(c1nnsc1S(=O)c1ccc(Cl)cc1)N1CCOCC1 (stereo unspecified) | – | 57 | – | 60 | – | 67 | 42 | · | 90
O=C(Nc1csc([N+](=O)[O-])c1)Nc1ccccc1Cl | 54.0 | 65.6 | – | 50.5 | – | · | 49.1 | 67.2 | 56.5
COc1cc(C(=S)N2CCOCC2)ccc1OC(=O)c1cc([N+](=O)[O-])cc([N+](=O)[O-])c1 | – | – | – | – | – | – | · | · | ·
COc1ccc(OC)c(C(C[N+](=O)[O-])c2c(C)cc3ccccn23)c1 (stereo unspecified) | 66 | 85 | – | 45 | – | – | 61 | 82 | 91
Cc1cc(C)cc(NC(=S)Nc2ccc(Cl)c(Cl)c2)c1 | 43 | 79 | – | 62 | 70 | – | 56 | 37 | 75
O=C1C(C2=C(O)c3ccccc3C2=O)=Nc2ccccc21 | 56 | 62 | – | 51 | – | – | – | 54 | 73
Cc1c(-n2cc(C(=O)O)c(=O)c3cc(F)c(N4CCCC(O)C4)c(F)c32)c(=O)n(-c2ccccc2)n1C (stereo unspecified) | – | – | – | – | – | – | · | · | ·
CC(=O)Oc1c(-c2ccco2)oc2ccccc2c1=O | 62.1 | – | – | 53.3 | – | – | 49.1 | 61.2 | ·
CC(=O)NC(C)c1cc(Cl)c2cccnc2c1O (stereo unspecified) | – | 53 | – | 41 | · | · | – | · | –
Cc1cccc(/C(N)=N/OC(=O)c2ccc(Br)o2)c1 | 69 | 67 | – | 43 | – | – | 47 | 63 | 57
COc1cccc(NC(=O)Nc2nc(SC)ns2)c1 | – | – | – | – | – | – | · | · | ·
Cc1nc(SCC(N)=O)c([N+](=O)[O-])[nH]1 | – | – | – | – | – | – | · | · | ·
S=c1[nH]nc(-c2ccncc2)n1Cc1ccccc1 | – | – | – | – | – | – | · | · | ·
Clc1ccc(N=c2ssnc2Cl)cc1 | – | 63.3 | 103.8 | 54.2 | – | – | 65.6 | · | 88.3
CC1(C)CC(=O)C2=C(C1)Nc1ccccc1NC2c1ccccn1 (stereo unspecified) | – | – | – | – | – | – | · | · | ·
O=S(=O)(CS(=O)(=O)c1ccccc1)c1ccccc1 | · | · | – | · | · | · | · | · | ·
Cc1sc2nc(C(C)C)nc(SCC(=O)N3CCOCC3)c2c1C | – | – | – | – | – | – | · | · | ·
CCCn1c(=O)c(C(=O)NCc2ccccn2)c(O)c2ccccc21 | 42 | 60 | – | 41 | · | – | – | 36 | 57
Cc1ccc(Cl)c(OCC(=O)OC(C)C(=O)NC2CC2)c1 (stereo unspecified) | – | – | · | – | – | · | · | · | ·
CCOC(=O)c1oc2ccc(CNCCO)c(Cl)c2c1C | – | – | – | – | – | – | · | · | ·
COCCn1c(SCC(=O)Nc2ccc(N3CCOCC3)cc2)nc2ccccc21 | – | – | – | – | – | – | · | · | ·
Nc1cc(CN2C(=O)c3ccccc3C2=O)cc(Cl)c1O | – | – | – | – | – | – | · | · | ·
COC(=O)CC1=NC(=O)CS1 | – | – | – | – | – | – | · | · | ·
SMILES | TIM10 inh | tim23-1 inh | PfHsp90 yeast 2 | tim10-1 inh | SKKanGAS inh | NALP1 yeast inh | tim10-1 conf | TIM10 conf | tim23-1 confirm
Cc1ccc(C)c(OCCCC(=O)Nc2ccccc2C(N)=O)c1 | – | – | – | – | – | – | · | · | ·
N/C(=N\OC(=O)C1CCCCC1)c1cccc(Br)c1 | 73.8 | 75.3 | – | 67.5 | – | – | 62.3 | 58.5 | 80.7
O=C(O)c1ccc(S(=O)(=O)/N=C2\C=C(Nc3ccccc3F)C(=O)c3ccccc32)cc1 | 74 | 81 | – | 79 | 88 | 80 | 84 | 74 | 89
S=C(NCc1ccco1)Nc1ccc(Oc2ccc(Cl)cc2)cc1 | – | 62.6 | – | 46.3 | – | – | 60.1 | · | 75.6
CCC[n+]1c2ccccc2cc2ccccc21 | 66 | 56 | – | 68 | – | – | 66 | 62 | 60
CC(C)C[C@H]1CN=C(Nc2ccccc2)N1CC1CCC(C(C)(C)C)CC1 (stereo partly specified) | 41.5 | – | – | 43.0 | · | · | 31.9 | 42.2 | ·
O/N=C/c1ccccc1Oc1ccc(Cl)cc1 | – | – | – | – | – | – | · | · | ·
O=C1C2C(c3ccccc3)C=CC(c3ccccc3)C2C(=O)N1c1ccncc1 (stereo unspecified) | – | 53 | – | 41 | – | – | 36 | · | 49
COC(=O)c1cc(NC(=S)Nc2cc(Cl)cc(Cl)c2)cc(C(=O)OC)c1 | 50.5 | – | – | 49.3 | – | – | 32.6 | – | ·
Cc1ccccc1NC(=O)CSc1nnc(-c2ccccc2)n1-c1ccccc1 | – | – | – | – | – | – | · | · | ·
CC(=O)c1ccccc1NC(=O)c1cc(S(=O)(=O)N2CCOCC2)ccc1N1CCCC1 | – | – | – | – | · | · | · | · | ·
CCOc1ccc(-c2cc(CCCC(=O)Nc3cc(OC)ccc3OC)no2)cc1 | – | – | – | – | – | – | · | · | ·
O=C(NC(=S)NC1CCCCCCCCCCC1)c1cccnc1 | – | – | · | – | – | – | · | · | ·
COc1ccc(Oc2cn[nH]c2-c2ccc(O)cc2O)cc1 | – | – | – | – | – | – | · | · | ·
Cc1cccc(C(=O)O/N=C(\N)c2cccc([N+](=O)[O-])c2)c1 | 58 | 53 | – | 74 | – | – | 80 | 49 | 51
Cc1cccc(NC(=O)Cc2coc3ccc4ccccc4c23)n1 | – | 51 | – | 46 | – | – | 36 | · | 56
Cc1ccc(C(=O)OCC(=O)NCc2ccco2)s1 | – | – | – | – | – | – | · | · | ·
COc1ccc(-n2c(C)cc(C(=O)CSc3ccc(NC(C)=O)cc3)c2C)cc1 | 41 | 62 | – | – | – | – | · | – | 49
COc1ccc(NC(=O)Cn2nc3n(c2=S)CCC3)cc1 | – | – | – | – | – | – | · | · | ·
O=C1N(S(=O)(=O)c2ccccc2F)C(=O)C2(CCCC2)N1S(=O)(=O)c1ccccc1F | – | – | – | – | – | – | · | · | ·
COc1ccccc1N(CC(=O)Nc1ccc(S(=O)(=O)N2CCOCC2)cc1)S(C)(=O)=O | – | – | – | – | – | – | · | · | ·
CCn1c(/C=C/c2ccccc2)nc2ccccc21 | – | – | – | – | – | – | · | · | ·

Screening data: PubChem BioAssay, several laboratories
